Measured values taken from PubChem BioAssay (Tox21).
Results filed as inconclusive are left out. Entries that show only a call come without a potency. Unmarked numbers belong to inactive results. The source made the active and inactive calls. The call rests on the fitted dose curve; in most records, active means well fitted curve in the direction sought with a large enough effect in the repeat runs; inconclusive means weak or mixed curves; inactive means no such curve, though single readings can be large; an effect the other way counts as inactive or inconclusive.

How the values were obtained:
[1] = target: Cytochrome P450 2D6 (Homo sapiens) (UniProt P10635); assay: Cytochrome P450 Family 2 Subfamily D Member 6 (CYP2D6) small molecule antagonists: luciferase reporter qHTS assay (AID 1671196); further: nearly all actives have a fitted effect of over 50% in size; further: potency means the concentration at half of the fitted maximal effect; on activity change, negative = inhibition: series mostly up to about 120 µM
Method in brief: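 Inhibition of CYP2D6 was gauged by loss of luminescence, since light produced tracks the luciferin generated from a proluciferin substrate. A 10 min room-temperature preincubation preceded 1 h NADPH-supported turnover.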

[2] = target: Cytochrome P450 2C19 (Homo sapiens) (UniProt P33261); assay: Cytochrome P450 Family 2 Subfamily C Member 19 (CYP2C19) small molecule antagonists: luciferase reporter qHTS assay (AID 1671197); further: nearly all actives have a fitted effect of over 65% in size; further: potency means the concentration at half of the fitted maximal effect; on activity change, negative = inhibition: series mostly up to about 120 µM
Method in brief: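 P450-Glo CYP2C19 system: enzyme-substrate mix with compound 10 min at room temperature, then NADPH regeneration solution, 1 h at 37C. Proluciferin-to-luciferin conversion detected by luminescence after 20 min with detection reagent; ketoconazole as positive control.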

[3] = target: Cytochrome P450 2C9 (Homo sapiens) (UniProt P11712); assay: Cytochrome P450 Family 2 Subfamily C Member 9 (CYP2C9) small molecule antagonists: luciferase reporter qHTS assay (AID 1671198); further: nearly all actives have a fitted effect of over 50% in size; further: potency means the concentration at half of the fitted maximal effect; on activity change, negative = inhibition: series mostly up to about 120 µM
Method in brief: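 P450-Glo proluciferin substrate with CYP2C9 enzyme; 10 min RT preincubation, then NADPH regeneration 1 h at 37C; luciferin detection reagent 20 min RT, luminescence in relative luminescence units.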

[4] = target: Cytochrome P450 1A2 (Homo sapiens) (UniProt P05177); assay: Cytochrome P450 Family 1 Subfamily A Member 2 (CYP1A2) small molecule antagonists: luciferase reporter qHTS assay (AID 1671199); further: nearly all actives have a fitted effect of over 50% in size; further: potency means the concentration at half of the fitted maximal effect; on activity change, negative = inhibition: series mostly up to about 120 µM
Method in brief: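 Signal from luciferin formed by CYP1A2 from a proluciferin substrate is read as luminescence, expressed in relative luminescence units. Compounds sit with enzyme 10 min, NADPH-driven reaction runs 1 h, all at room temperature.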

[5] = target: Voltage-gated inwardly rectifying potassium channel KCNH2 (Homo sapiens) (UniProt Q12809); assay: Human Ether-a-go-go-Related Gene (hERG) channel small molecule antagonists: fluorescence cell-based qHTS assay (AID 1671200);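 further: hERG-expressing U2OS cells given a thallium stimulus after FluxOR II dye loading; series mostly up to about 77 µM; nearly all actives have a fitted effect of over 50% in size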
Method in brief: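 Kinetic two-minute fluorescence traces, sampled at 1 s, were collected following thallium stimulus of U2OS cells (1000 per well) that had been cultured overnight at 37 C and loaded with FluxOR II.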

[6] = target: Cytochrome P450 3A4 (Homo sapiens) (UniProt P08684); assay: Cytochrome P450 Family 3 Subfamily A Member 4 (CYP3A4) small molecule antagonists: luciferase reporter qHTS assay (AID 1671201); further: nearly all actives have a fitted effect of over 50% in size; further: potency means the concentration at half of the fitted maximal effect; on activity change, negative = inhibition: series mostly up to about 120 µM
Method in brief: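 Proluciferin-to-luciferin conversion by CYP3A4, NADPH-regenerated, 1 h RT; luminescence read as RLU. Ketoconazole as control.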

[7] = target: Nuclear receptor subfamily 1 group I member 2 (Homo sapiens) (UniProt O75469); assay: CYP3A4 induction through human pregnane X receptor (PXR) by small molecules, qHTS assay (AID 1346984); further: nearly all actives have a fitted effect of over 40% in size
Method in brief: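 DPX-2 reporter cells; 24h cpd, 37C; Luciferin-IPA 3uM final x3h; One-Glo 30 min RT; lumi read.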

[8] = target: Nuclear receptor subfamily 1 group I member 2 (Homo sapiens) (UniProt O75469); assay: Human pregnane X receptor (PXR) activation by small molecules, qHTS assay (AID 1346985); further: nearly all actives have a fitted effect of over 40% in size
Method in brief: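 DPX-2 cells (HepG2 co-transfected with a PXR response element and a CYP3A4-promoter luciferase construct) were seeded at 2,000 per well, rested 5 hr at 37C, then exposed to DMSO-dissolved compounds for 24 hr. Activation was read as luciferase luminescence.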

Sequence of Cytochrome P450 3A4 (Homo sapiens) (P08684 whole entry, looked up): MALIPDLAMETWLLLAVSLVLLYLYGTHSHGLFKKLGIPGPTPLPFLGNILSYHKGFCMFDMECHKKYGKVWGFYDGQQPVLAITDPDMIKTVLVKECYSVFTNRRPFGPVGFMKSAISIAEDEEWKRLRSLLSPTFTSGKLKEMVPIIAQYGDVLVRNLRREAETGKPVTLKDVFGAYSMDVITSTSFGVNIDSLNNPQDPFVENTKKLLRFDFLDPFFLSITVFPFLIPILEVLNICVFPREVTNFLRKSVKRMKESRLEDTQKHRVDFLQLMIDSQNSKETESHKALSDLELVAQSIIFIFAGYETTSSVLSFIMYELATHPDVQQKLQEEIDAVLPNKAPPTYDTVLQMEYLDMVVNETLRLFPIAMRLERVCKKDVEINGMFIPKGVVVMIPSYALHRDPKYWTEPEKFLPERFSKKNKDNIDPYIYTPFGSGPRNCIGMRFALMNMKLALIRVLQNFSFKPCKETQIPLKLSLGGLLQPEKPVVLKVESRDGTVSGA
Sequence of Cytochrome P450 2D6 (Homo sapiens) (P10635 whole entry, looked up): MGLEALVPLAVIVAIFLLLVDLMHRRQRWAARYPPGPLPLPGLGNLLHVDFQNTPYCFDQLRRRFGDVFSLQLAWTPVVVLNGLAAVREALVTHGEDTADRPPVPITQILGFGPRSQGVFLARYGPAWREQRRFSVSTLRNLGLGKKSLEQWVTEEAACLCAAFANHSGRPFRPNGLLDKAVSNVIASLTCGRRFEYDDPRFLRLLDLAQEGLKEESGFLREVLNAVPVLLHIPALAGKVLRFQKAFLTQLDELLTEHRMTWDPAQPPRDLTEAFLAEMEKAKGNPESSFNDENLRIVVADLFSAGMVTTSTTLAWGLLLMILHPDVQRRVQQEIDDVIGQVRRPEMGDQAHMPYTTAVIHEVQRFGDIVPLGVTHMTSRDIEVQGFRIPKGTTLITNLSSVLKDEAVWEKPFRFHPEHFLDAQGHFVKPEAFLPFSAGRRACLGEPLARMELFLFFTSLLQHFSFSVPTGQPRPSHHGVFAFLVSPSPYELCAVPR
Sequence of Cytochrome P450 2C9 (Homo sapiens) (P11712 whole entry, looked up): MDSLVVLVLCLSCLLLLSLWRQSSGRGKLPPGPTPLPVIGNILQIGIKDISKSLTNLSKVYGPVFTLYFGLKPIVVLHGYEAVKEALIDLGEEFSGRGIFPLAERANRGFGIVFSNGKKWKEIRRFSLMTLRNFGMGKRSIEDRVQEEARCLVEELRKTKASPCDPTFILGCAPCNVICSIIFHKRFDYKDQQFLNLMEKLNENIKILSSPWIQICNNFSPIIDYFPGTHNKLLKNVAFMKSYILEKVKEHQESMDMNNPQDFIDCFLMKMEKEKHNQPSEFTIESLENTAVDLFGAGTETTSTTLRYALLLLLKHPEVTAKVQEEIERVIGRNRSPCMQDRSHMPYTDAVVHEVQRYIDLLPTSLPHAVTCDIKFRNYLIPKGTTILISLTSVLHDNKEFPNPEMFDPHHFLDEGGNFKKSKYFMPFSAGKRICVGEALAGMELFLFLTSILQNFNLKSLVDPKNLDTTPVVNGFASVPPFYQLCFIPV
Sequence of Cytochrome P450 1A2 (Homo sapiens) (P05177 whole entry, looked up): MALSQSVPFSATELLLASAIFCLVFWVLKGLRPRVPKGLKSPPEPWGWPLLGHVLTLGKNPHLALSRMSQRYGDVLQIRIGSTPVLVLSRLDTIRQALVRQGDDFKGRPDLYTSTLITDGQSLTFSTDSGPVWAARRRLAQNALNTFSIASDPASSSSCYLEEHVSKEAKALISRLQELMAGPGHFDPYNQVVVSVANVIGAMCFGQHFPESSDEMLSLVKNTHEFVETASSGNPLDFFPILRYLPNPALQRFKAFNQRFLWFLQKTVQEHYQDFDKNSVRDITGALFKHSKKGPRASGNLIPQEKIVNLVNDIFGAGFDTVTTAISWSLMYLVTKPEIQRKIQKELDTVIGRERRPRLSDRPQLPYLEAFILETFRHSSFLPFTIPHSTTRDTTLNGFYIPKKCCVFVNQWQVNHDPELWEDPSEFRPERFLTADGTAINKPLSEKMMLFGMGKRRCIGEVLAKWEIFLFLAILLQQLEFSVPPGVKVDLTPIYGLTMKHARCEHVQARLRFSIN
Sequence of Voltage-gated inwardly rectifying potassium channel KCNH2 (Homo sapiens) (Q12809 whole entry, looked up): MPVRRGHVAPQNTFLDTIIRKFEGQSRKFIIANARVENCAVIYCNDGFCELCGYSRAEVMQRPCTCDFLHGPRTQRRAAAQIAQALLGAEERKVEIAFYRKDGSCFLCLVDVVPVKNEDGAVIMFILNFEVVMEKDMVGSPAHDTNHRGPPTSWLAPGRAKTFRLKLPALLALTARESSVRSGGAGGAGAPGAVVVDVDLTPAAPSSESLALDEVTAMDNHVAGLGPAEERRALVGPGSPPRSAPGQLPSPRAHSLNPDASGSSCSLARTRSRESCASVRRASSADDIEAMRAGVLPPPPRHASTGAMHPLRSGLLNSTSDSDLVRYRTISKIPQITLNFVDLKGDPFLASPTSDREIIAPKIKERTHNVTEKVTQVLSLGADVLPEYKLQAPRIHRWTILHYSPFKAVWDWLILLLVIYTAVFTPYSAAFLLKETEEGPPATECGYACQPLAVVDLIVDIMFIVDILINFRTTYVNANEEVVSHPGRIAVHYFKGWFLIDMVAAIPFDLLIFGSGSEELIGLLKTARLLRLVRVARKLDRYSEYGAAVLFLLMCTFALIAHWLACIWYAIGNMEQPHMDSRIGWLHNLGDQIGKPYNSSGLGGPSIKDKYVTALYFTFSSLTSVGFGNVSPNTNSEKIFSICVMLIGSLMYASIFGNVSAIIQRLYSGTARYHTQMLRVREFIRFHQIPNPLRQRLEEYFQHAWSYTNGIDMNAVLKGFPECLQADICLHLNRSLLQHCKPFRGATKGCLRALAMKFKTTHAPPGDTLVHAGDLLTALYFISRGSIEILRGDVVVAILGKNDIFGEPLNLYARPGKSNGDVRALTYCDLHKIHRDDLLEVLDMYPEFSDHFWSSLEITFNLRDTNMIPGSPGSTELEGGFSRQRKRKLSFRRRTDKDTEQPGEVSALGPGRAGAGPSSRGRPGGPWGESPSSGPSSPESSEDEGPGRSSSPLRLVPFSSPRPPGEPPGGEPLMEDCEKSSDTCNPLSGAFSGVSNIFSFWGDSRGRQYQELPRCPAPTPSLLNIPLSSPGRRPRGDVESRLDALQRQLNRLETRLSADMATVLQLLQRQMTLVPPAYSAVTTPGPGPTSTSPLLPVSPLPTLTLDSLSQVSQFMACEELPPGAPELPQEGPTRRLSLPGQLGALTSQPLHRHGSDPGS
Sequence of Cytochrome P450 2C19 (Homo sapiens) (P33261 whole entry, looked up): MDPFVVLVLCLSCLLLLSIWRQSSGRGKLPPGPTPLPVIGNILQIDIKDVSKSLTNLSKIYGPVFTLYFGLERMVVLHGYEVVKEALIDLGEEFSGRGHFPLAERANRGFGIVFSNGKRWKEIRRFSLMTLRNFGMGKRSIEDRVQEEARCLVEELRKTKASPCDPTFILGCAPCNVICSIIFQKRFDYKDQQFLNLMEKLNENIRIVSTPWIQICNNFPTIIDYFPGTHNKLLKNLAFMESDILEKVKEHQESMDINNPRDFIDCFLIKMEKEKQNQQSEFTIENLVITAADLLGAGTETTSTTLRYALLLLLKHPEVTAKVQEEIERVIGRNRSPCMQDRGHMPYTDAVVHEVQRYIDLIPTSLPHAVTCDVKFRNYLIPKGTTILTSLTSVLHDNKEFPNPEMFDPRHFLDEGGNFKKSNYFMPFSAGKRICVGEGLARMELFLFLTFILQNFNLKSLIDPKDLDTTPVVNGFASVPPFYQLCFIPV

## CN(C)c1ccncc1
[1]
  Potency: 31.7 µM (active)
[2]
  Potency: inactive
[3]
  Potency: inactive
[4]
  Potency: inactive
[5]
  Potency: inactive
[6]
  Potency: inactive

## CCCC[O][Al]([O]CCCC)[O]CCCC
[1]
  Potency: inactive
[2]
  Potency: inactive
[3]
  Potency: inactive
[4]
  Potency: inactive
[5]
  Potency: inactive

## CCCCCCCOC(C)=O
[1]
  Potency: inactive
[2]
  Potency: inactive
[3]
  Potency: inactive
[4]
  Potency: inactive
[5]
  Potency: inactive

## C=C(C)C(=O)OCCCC
[1]
  Potency: inactive
[2]
  Potency: inactive
[3]
  Potency: inactive
[4]
  Potency: inactive
[5]
  Potency: inactive
[6]
  Potency: inactive

## CN(C)CCCN(C)C
[1]
  activity change, negative = inhibition: -7.64% [at 10.5 µM]
[2]
  activity change, negative = inhibition: -19.3% [at 10.5 µM]
[3]
  activity change, negative = inhibition: -13.3% [at 10.5 µM]
[4]
  Potency: 1.95 µM (active)
[5]
  activity change, negative = inhibition: 0.578% [at 6.97 µM]
[6]
  activity change, negative = inhibition: 12.7% [at 10.5 µM]

## C[C@@H]1CCC[C@H](C)N1CCCC(O)(c1ccccc1)c1ccccn1 (some centres not stated)
[1]
  Potency: 0.692 µM (active)
[2]
  Potency: inactive
[3]
  Potency: inactive
[4]
  Potency: inactive

## COc1ccc2cc(CCC(C)=O)ccc2c1
[7]
  outcome: inactive
[1]
  Potency: inactive
[2]
  Potency: 11 µM (active)
[5]
  Potency: inactive
[6]
  Potency: inactive

## CCN(CC)CC(=O)Oc1ccc(NC(C)=O)cc1
[1]
  Potency: inactive
[2]
  Potency: inactive
[3]
  Potency: inactive
[4]
  Potency: inactive
[5]
  Potency: inactive
[6]
  Potency: inactive

## CCOC(=O)c1ccc(N(C)C)cc1
[1]
  Potency: inactive
[2]
  Potency: 22.4 µM (active)
[3]
  Potency: 31.7 µM (active)
[4]
  Potency: 5.03 µM (active)
[5]
  Potency: inactive

## CCCCCCC(=O)c1ccccc1
[1]
  Potency: inactive
[2]
  Potency: inactive
[3]
  Potency: inactive
[4]
  Potency: 50.2 µM (active)
[5]
  Potency: inactive
[6]
  Potency: inactive

## N#Cc1cc(NC(=O)C(=O)O)c(Cl)c(NC(=O)C(=O)O)c1
[1]
  Potency: inactive
[2]
  Potency: inactive
[3]
  Potency: inactive
[4]
  Potency: inactive
[5]
  Potency: inactive
[6]
  Potency: inactive

## CCOC(=O)CN1CCCC1=O
[1]
  Potency: inactive
[2]
  Potency: inactive
[3]
  Potency: inactive
[4]
  Potency: inactive
[5]
  Potency: inactive
[6]
  Potency: inactive

## COc1cc2nc(N3CCN(C(=O)C4CCCO4)CC3)nc(N)c2cc1OC (configuration not stated)
[8]
  outcome: inactive
[3]
  Potency: inactive
[4]
  Potency: inactive

## Cc1ccc(NC(N)=O)cc1
[1]
  Potency: inactive
[2]
  Potency: inactive
[3]
  Potency: inactive
[4]
  Potency: 40.2 µM (active)
[5]
  Potency: inactive
[6]
  Potency: inactive

## CCCCC(O)/C=C(C)/C=C/C=C/C(=O)N1CCCC1=O (configuration not stated)
[1]
  Potency: inactive
[2]
  Potency: inactive
[3]
  Potency: inactive
[4]
  Potency: inactive
[5]
  Potency: inactive

## Cc1cc2c(cc1CC(=O)c1sccc1S(=O)(=O)Nc1onc(C)c1Cl)OCO2
[1]
  Potency: 2.45 µM (active)
[2]
  Potency: 8.71 µM (active)
[3]
  Potency: 8.71 µM (active)
[4]
  Potency: 3.23 µM (active)

## Cc1cc(=O)oc2cc(O[C@@H]3SC[C@@H](O)[C@H](O)[C@H]3O)ccc12
[1]
  Potency: inactive
[2]
  Potency: inactive
[3]
  Potency: inactive
[4]
  Potency: inactive

## CC(=O)SC[C@@H](C)C(=O)N1CCC[C@H]1C(=O)N[C@@H](Cc1ccccc1)C(=O)O
[1]
  Potency: inactive
[2]
  Potency: inactive
[3]
  Potency: inactive
[4]
  Potency: inactive
[5]
  Potency: inactive
[6]
  Potency: inactive

## CCc1ccc(CC)cc1
[1]
  Potency: inactive
[2]
  Potency: inactive
[3]
  Potency: inactive
[4]
  Potency: inactive
[5]
  Potency: inactive
[6]
  Potency: inactive

## C=CCCCCCCCCOC(C)=O
[1]
  Potency: inactive
[2]
  Potency: inactive
[3]
  Potency: inactive

## CC(O)CCCCn1c(=O)c2c(ncn2C)n(C)c1=O (configuration not stated)
[7]
  outcome: inactive
[8]
  outcome: inactive
[3]
  Potency: inactive
[5]
  Potency: inactive
[6]
  Potency: inactive

## C=CCOC(=O)CCCCCCCC
[1]
  Potency: 63.8 µM (active)
[2]
  Potency: inactive
[3]
  Potency: inactive
[4]
  Potency: 40.2 µM (active)
[5]
  Potency: inactive

## C=CCCCCCCCCCCCCCC
[1]
  activity change, negative = inhibition: -17.7% [at 23.6 µM]
[2]
  Potency: 18.6 µM (active)
[3]
  activity change, negative = inhibition: -3.74% [at 23.6 µM]
[5]
  activity change, negative = inhibition: 4.07% [at 15.8 µM]
[6]
  activity change, negative = inhibition: -5.46% [at 23.6 µM]

## CC/C=C\CCOC(=O)c1ccccc1
[1]
  Potency: inactive
[2]
  Potency: inactive
[3]
  Potency: inactive
[5]
  Potency: inactive
[6]
  Potency: inactive

## CNC(C)=O
[1]
  Potency: inactive
[2]
  Potency: inactive
[3]
  Potency: inactive
[6]
  Potency: inactive

## O=C(O)Cc1c(Cl)ccc(Cl)c1Cl
[1]
  Potency: inactive
[2]
  Potency: 15.9 µM (active)
[4]
  Potency: 25.2 µM (active)
[5]
  Potency: inactive
[6]
  Potency: 12.6 µM (active)

## CCCCNCC
[1]
  Potency: inactive
[2]
  Potency: 27.2 µM (active)
[4]
  Potency: 19.3 µM (active)
[5]
  Potency: inactive
[6]
  Potency: inactive

## C=COCCCCO
[1]
  Potency: inactive
[2]
  Potency: inactive
[5]
  Potency: inactive
[6]
  Potency: inactive

## CCN(CC)CC
[1]
  Potency: 23.6 µM (active)
[2]
  Potency: 59.4 µM (active)
[4]
  Potency: inactive
[5]
  Potency: inactive
[6]
  Potency: inactive

## Nc1nc(Cl)cc(Cl)n1
[1]
  Potency: inactive
[2]
  Potency: inactive
[3]
  Potency: inactive
[6]
  Potency: inactive

## CNC(=O)c1c(I)c(NC(C)=O)c(I)c(C(=O)O)c1I
[1]
  Potency: inactive
[2]
  Potency: inactive
[3]
  Potency: inactive
[5]
  Potency: inactive
[6]
  Potency: inactive

## O=C(O)/C=C(\CC(=O)O)C(=O)O
[1]
  Potency: inactive
[2]
  Potency: inactive
[3]
  Potency: inactive
[6]
  Potency: inactive

## CCCCc1ccc(Cl)cc1
[1]
  Potency: inactive
[2]
  Potency: inactive
[3]
  Potency: inactive
[5]
  Potency: inactive
[6]
  Potency: inactive

## CCC(C)(C)C
[1]
  Potency: inactive
[2]
  Potency: inactive
[4]
  Potency: 37.7 µM (active)
[5]
  Potency: inactive
[6]
  Potency: inactive

## COc1cc(C(=O)NC2CCCNC2)cc(OC)c1OC (configuration not stated)
[1]
  Potency: inactive
[2]
  Potency: inactive
[4]
  Potency: 15.5 µM (active)
[5]
  Potency: inactive

## COc1cc(NS(=O)(=O)c2ccc(N)cc2)ncn1
[1]
  Potency: inactive
[2]
  Potency: inactive
[5]
  Potency: inactive
[6]
  Potency: inactive

## Clc1ccc2c(c1)Nc1ccccc1S2
[1]
  Potency: inactive
[2]
  Potency: 3.89 µM (active)
[4]
  Potency: 0.347 µM (active)
[5]
  Potency: inactive
[6]
  Potency: inactive

## C=CCON/C(CCC)=C1\C(=O)CC(C)(C)C(C(=O)OC)=C1O
[1]
  Potency: inactive
[2]
  Potency: 78.7 µM (active)
[3]
  Potency: 35.2 µM (active)
[5]
  Potency: inactive
[6]
  Potency: 35.2 µM (active)
